Measured values taken from PMC5540273 (PLoS ONE, 2017).
“And” between values parts separate entries of the source, which are not always exact repeats. Identical values can stand only once.

Tested on: MRCKA
Details: concentration: 1 μM, replicates: in singlicate; 1 µM; n = 1
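Note: KINOMEscan kinase panel screen.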

Row | SMILES | %Inh
1 | CC(C)(CN)c1nc(-c2ccc(Cl)c(O)c2)c(-c2ccncc2)[nH]1.O=C(O)C(F)(F)F [SB-477794] | 46% and 35%
2 | NCCNS(=O)(=O)c1ccc(-c2ccnc3[nH]ccc23)cc1 [GSK977617] | 44% and 0%
3 | Cl.Cl.Cl.Fc1ccc(-c2ncn(C3CCNCC3)c2-c2ccnc(Nc3ccccc3)n2)cc1 [SB-238039] | 90.3% and 71%

Same assay, conditions: concentration: 1 μM, replicates: in singlicate; n = 1

Row | SMILES | %Inh
4 | COc1ccc(Nc2nccc(N3CCC(NC(=O)Nc4cccc(C(C)=O)c4)C3)n2)cc1 (centres unmarked) [GSK1379731] | 0%
5 | Fc1ccc(-c2nn3c(OCC(F)(F)F)cccc3c2-c2ccncc2)cc1 [GW514784] | 24%
6 | Cc1cn2c(=O)cc(N3CCOCC3)nc2n1Cc1cccc(Cl)c1Cl [GSK2334006] | 6%
7 | Fc1ccc(-c2ncn(CCCN3CCOCC3)c2-c2cccnc2)cc1 [SB-211743] | 0%
8 | C[C@@H](Oc1cc(-n2cnc3ccc(NC(=O)NC(C)(C)C)cc32)sc1C(N)=O)c1ccccc1Cl [GSK346294] | 12%
9 | Cc1ccc(C(=O)NCC(N)=O)cc1-n1c(C)cc(OCc2ccc(F)cc2F)c(Br)c1=O | 3%
10 | c1ccc(-c2n[nH]cc2-c2ccnc3ccccc23)nc1 [GW271431] | 28%
11 | O=C1Cc2cc(Nc3nc(NCc4cccc(S(=O)(=O)C(F)(F)F)c4)ncc3C(F)(F)F)ccc2N1 | 5%
12 | NCC(NC(=O)c1cc(-c2cn[nH]c2)c(-c2ccnc3[nH]ccc23)s1)c1ccccc1.O=C(O)C(F)(F)F.O=C(O)C(F)(F)F (centres unmarked) [GSK1325775] | 80%
13 | COc1ccc(Nc2nccc(N3CCC(NC(=O)Nc4cc(C)ccc4C)C3)n2)cc1 (centres unmarked) [GSK1379741] | 24%
14 | CC(C)Oc1ccc2c(-c3ccnc(Nc4ccc(N5CCN(C)CC5)cc4)n3)cnn2n1 [GW696155] | 35%
15 | O=C(c1ccc(-c2cc(-c3c[nH]nc3-c3ccccn3)ccn2)cc1)N1CCOCC1 [GW812171] | 1%
16 | CN(C(=O)c1ccc(-c2cc(-c3c[nH]nc3-c3ccccn3)ccn2)cc1)C1CCOCC1 [GW810083] | 4%
17 | O=C(Nc1cccc(-c2nn3ncccc3c2-c2ccnc(Nc3cccc(C(F)(F)F)c3)n2)c1)c1c(F)cccc1F [GSK299495] | 58%
18 | Cl.Oc1cccc(Nc2ccnc3cc(-c4ccncc4)ccc23)c1 [GW494601] | 1%
19 | O=c1cc(N2CCOCC2)nc2n(Cc3cccc(F)c3)ccn12 [GSK2297430] | 0%

Row | SMILES | %Inh
20 | COc1ccc(CNC(=O)NC2CCN(c3ccnc(Nc4ccc(OC)cc4)n3)C2)cc1 (centres unmarked) [GSK1379727] | 0%
21 | CCc1nc(-c2cccc(C)c2)c(-c2ccnc(NCc3ccccc3)c2)s1 | 0%
22 | CCc1ccnc(/C=C/c2n[nH]c3cc(Sc4ccccc4C(=O)NC)ccc23)c1 | 0%
23 | Cc1nnc(-c2ccc(C)c(-c3ccc(C(=O)Nc4ccc(NS(C)(=O)=O)cc4)cc3)c2)o1 [GW702865] | 0%
24 | Cc1nnc(-c2ccc3ncc(-c4ccc(S(C)=O)cc4)n3c2)o1 (centres unmarked) | 9%
25 | CC(=O)Nc1ccc(COc2ccc(Nc3ccnc4cc(-c5ccccn5)ccc34)cc2)cc1.Cl [GW440148] | 13%
26 | CCn1cnc2c(N)ncnc21 [GW345098] | 0%
27 | Cc1nnc(-c2ccc3occ(-c4ccc(C(C)O)cc4)c3c2)o1 (centres unmarked) | 10%
28 | O=c1cc(N2CCOCC2)nc2n(Cc3cccc(Cl)c3Cl)c(C3CC3)nn12 [GSK2358994] | 0%
29 | O=C(NCCCN1CCOCC1)c1cccc(Nc2nccc(Nc3ccc(Oc4ccccc4)cc3)n2)c1 [GW663929] | 4%
30 | [2H]C([2H])(c1cccc(C(F)(F)F)c1C)n1ccn2c(=O)nc(N3CCOCC3)cc12 [GSK2336394] | 23%
31 | NS(=O)(=O)CCc1cccc(Nc2nccc(-c3c(-c4cccc(NC(=O)c5c(F)cccc5F)c4)nn4ccccc34)n2)c1 [GSK336735] | 92.2%
32 | CN1c2ccc(NCc3ccc(F)cc3)cc2-c2c(cnn2C)S1(=O)=O | 0%
33 | COCCNC(=O)c1ccc(-c2cc(C(=O)NC3CC3)cc(F)c2C)cc1 [GW868318] | 0%
34 | N#Cc1ccc(-c2cc(-c3c[nH]nc3-c3ccccn3)ccn2)cc1 [GW693028] | 0%
35 | O=C(NOCC1CC1)c1ccc(F)c(F)c1Nc1ccc(I)cc1Cl | 0%

Tested on: T1, MRCKB
T1 construct: gene CDC42BPB
Details: concentration: 1 μM, replicates: in singlicate; 1 µM; n = 1

Row | SMILES | %Inh
36 | CC(C)(CN)c1nc(-c2ccc(Cl)c(O)c2)c(-c2ccncc2)[nH]1.O=C(O)C(F)(F)F [SB-477794] | 76% and 72%
37 | NCCNS(=O)(=O)c1ccc(-c2ccnc3[nH]ccc23)cc1 [GSK977617] | 80% and 62%
38 | Cl.Cl.Cl.Fc1ccc(-c2ncn(C3CCNCC3)c2-c2ccnc(Nc3ccccc3)n2)cc1 [SB-238039] | 75% and 92.8%
